Shiga toxin inh = blocks Shiga toxin action in Vero cells; Vero cells, Shiga toxin protein synthesis inhibition reporter; inhibition, % at 38.7 µM; actives 9.2% (n = 290,000); AID 2315; in the data active = inhibition mostly above about 28%, no sharp cut-off; inactive = mostly below about 43%
CHX counter = affects cycloheximide protein synthesis inhibition readout, counter-screen. cell reporter, cycloheximide protein synthesis inhibition counterscreen. max response, %. actives 12% (n = 300,000). AID 2314; in the data active = max response mostly above about 13%, no sharp cut-off; inactive = mostly below about 14%; also: read at 38.3 µM for the half of the compounds with a filed dose
Lassa entry inh = inhibitors of Lassa virus binding or cell entry. Lassa virus pseudotype entry inhibition, cell reporter. Potency, µM (highest dose often 37.9 µM), most hits filed as inhibitors. actives 1.2% (n = 300,000). AID 540256; calls by dose curve; tested in HEK293 cells; also: nearly all actives have a fitted effect of over 50% in size
MARV entry inh = Marburg virus entry inhibition; Marburg virus pseudotyped entry inhibition, cell reporter; Potency, µM (highest dose often 37.8 µM), hits mostly inhibitors; actives 1.8% (n = 300,000); AID 540276; calls by dose curve; tested in HEK293 cells
Each line names hits and unclear results; the compound was inactive in the other large screens. Shown are actives, neighbours in structure and some others; about 12% of the full set was active somewhere.

COc1ccc(CN2CCC(n3nccc3NC(=O)c3ccc4c(c3)OCO4)CC2)cc1C	none (no result: Lassa entry inh, MARV entry inh)
COC(=O)C1CCN(Cc2cn(-c3ccccc3)nc2-c2ccc3c(c2)OCO3)CC1	MARV entry inh inconclusive
O=C(/C=C/c1ccccc1Cl)c1ccc(O)cc1	Shiga toxin inh 54, CHX counter 29, MARV entry inh inconclusive
O=C(CN1CCN(Cc2ccc(F)cc2Cl)S1(=O)=O)Nc1ccc(F)cc1	none (no result: Shiga toxin inh, CHX counter, MARV entry inh)
O=C(c1cc(Br)ccc1Cl)N1CCC2(CC1)OCCO2	none
O=S(=O)(c1ccc(Cl)cc1)N1CCN(c2nc(-c3cccc(Br)c3)nc3ccccc23)CC1	none (no result: Lassa entry inh, MARV entry inh)
CCCCOc1ccccc1C(=O)Nc1nonc1-c1ccccc1	none (no result: Shiga toxin inh, CHX counter)
Fc1cccc(Cl)c1CSc1nnc(CNc2ccccc2)o1	CHX counter 17.2 (no result: Lassa entry inh, MARV entry inh)
Cc1n[nH]c(C)c1CCCCOc1ccccc1[N+](=O)[O-]	none (no result: Lassa entry inh, MARV entry inh)
O=C(Cc1ccccc1)Nc1cccc(-c2nc3cccnc3s2)c1	none (no result: Shiga toxin inh, CHX counter)
O=C(Nc1nc2c(s1)CCCC2)c1cccnc1	Shiga toxin inh 70.4, CHX counter 52.4
COc1ccc(OC)c(NC(=O)Cn2cnc3ccc(S(=O)(=O)N4CCC(C)CC4)cc3c2=O)c1	MARV entry inh inconclusive (no result: Shiga toxin inh, CHX counter)
O=C(Cn1nc(C(=O)O)c2ccccc2c1=O)c1cc(F)ccc1F	none (no result: Lassa entry inh, MARV entry inh)
COC(=O)[C@H]1[C@@H](c2ccccc2)NC(=O)N(CCc2cc(OC)c(OC)c(OC)c2)[C@@H]1C	none (no result: Shiga toxin inh, CHX counter, Lassa entry inh)
C/C(=N\OCC(=O)NC12CC3CC(CC(C3)C1)C2)c1cc2ccccc2o1	CHX counter 17.5, Lassa entry inh inconclusive, MARV entry inh inconclusive
COc1ccc(C)cc1NC(=S)N1CCN(S(C)(=O)=O)CC1	none
CSc1nsc(SCC(=O)Nc2cccc(C(C)=O)c2)n1	none
CN(C)CCCN1c2ccccc2Sc2ccc(C(F)(F)F)cc21	Lassa entry inh 20.6µM, MARV entry inh 6.31µM
NS(=O)(=O)c1ccc(NC(=O)NC2CC(=O)N(c3ccc4c(c3)OCCO4)C2)cc1 (centres undefined)	none (no result: Shiga toxin inh, CHX counter)
Cc1nnsc1C(=O)Nc1ccc(Cl)cc1	none
CCS(=O)(=O)Nc1cccc(-c2nc3cccnc3s2)c1C	Shiga toxin inh 73, CHX counter 30 (no result: Lassa entry inh, MARV entry inh)
COc1ccc(C2C(C(=O)N3CCN(c4ccccc4)CC3)c3ccccc3C(=O)N2C)cc1 (centres undefined)	MARV entry inh inconclusive
COc1ccc(C(=O)COC(=O)c2ccn(C)n2)cc1	Shiga toxin inh 104.3, CHX counter 42.4, Lassa entry inh inconclusive, MARV entry inh inconclusive
O=C(COC(=O)Cc1c(Cl)cccc1Cl)NCC1CCCO1 (centres undefined)	Lassa entry inh inconclusive, MARV entry inh inconclusive
CCc1ccccc1NC(=O)c1ccc2c(c1)nnn2C1CCCC1	none (no result: Shiga toxin inh, CHX counter, MARV entry inh)
CCOC(=O)N1CCN(C(=O)c2ccc(OCC)cc2)CC1	none
Cc1cccc(Nc2nnc(-c3ccc(C(=O)N4C[C@H]5C[C@H](C4)c4cccc(=O)n4C5)cc3)c3ccccc23)c1	Lassa entry inh inconclusive, MARV entry inh inconclusive
COc1ccc(-c2cc(C(=O)NCC3CCCO3)c3ccccc3n2)cc1 (centres undefined)	none (no result: Lassa entry inh, MARV entry inh)
Cc1cccc(-n2c(C)cc(/C=N\NC(=O)c3ccco3)c2C)c1	Shiga toxin inh 96, CHX counter 35
CC(=O)c1ccc(S(=O)(=O)N2CCCc3ccccc32)cc1	CHX counter 11.2 (no result: Lassa entry inh, MARV entry inh)
Cc1ccc(Cl)cc1NC(=S)N1CCC(c2ccccc2)C1 (centres undefined)	CHX counter 26, Lassa entry inh inconclusive, MARV entry inh inconclusive
CC(C)Oc1cccc(C(=O)N/N=C/c2coc3ccccc3c2=O)c1	none
CC(C)(C)c1ccc(S(=O)(=O)Nc2ccc(Cc3ccncc3)cc2)cc1	CHX counter 22, Lassa entry inh 10µM, MARV entry inh inconclusive
O=C(Nc1ccccc1)c1ccccc1N=Cc1ccccc1O	Shiga toxin inh active, CHX counter 47, MARV entry inh inconclusive
COC(=O)N1C(c2ccccc2)=Cc2ccccc2C1CC(C)=O (centres undefined)	none (no result: Shiga toxin inh, CHX counter, Lassa entry inh)
O=C(Cc1ccc(Cl)cc1)NCc1ccccc1Cl	CHX counter 50
COCCN1C(=O)NC(CCc2ccccc2)C(C(C)=O)=C1C (centres undefined)	none (no result: Shiga toxin inh, CHX counter, Lassa entry inh)
Cc1oncc1C(=O)Nc1ccc2ccccc2c1	Shiga toxin inh 89, CHX counter 34 (no result: Lassa entry inh, MARV entry inh)
Cc1ccc(OC[C@H](O)CNS(=O)(=O)c2ccccc2C(=O)O)cc1	none (no result: Shiga toxin inh, CHX counter, Lassa entry inh)
COC(=O)c1cccc(NC(=O)c2cnoc2C)c1	Shiga toxin inh 52, CHX counter 28
CC(C)CC(=O)NC(=S)Nc1ccc(N2CCOCC2)cc1	Shiga toxin inh 48, CHX counter 24, MARV entry inh inconclusive
c1ccc(CSc2nnc3ccc(-c4ccco4)nn23)nc1	Shiga toxin inh 67, CHX counter 34 (no result: Lassa entry inh, MARV entry inh)
COc1ccc(-c2nc(-c3ccc(NC(=O)c4ccc(Br)o4)cc3)no2)cc1OC	Shiga toxin inh 46, CHX counter 29, MARV entry inh inconclusive
Cn1c(SCC#N)nnc1-c1cnccn1	MARV entry inh inconclusive
O=C(NC1CCCC1)c1ccc(Br)c(S(=O)(=O)N2CCCCC2)c1	MARV entry inh inconclusive
COc1ccc(N(CC(=O)Nc2cccc3ccccc23)S(C)(=O)=O)cc1	CHX counter 12 (no result: Lassa entry inh, MARV entry inh)
O=C(/C=C/c1ccccc1)Nc1ccc2c(c1)C(=O)NC2=O	CHX counter 19.2 (no result: Lassa entry inh, MARV entry inh)
O=C(NCCn1cccn1)c1ccc(OC2CCN(C(=O)C3CC3)CC2)cc1	none (no result: Lassa entry inh, MARV entry inh)
CN(CC1CCOCC1)C(=O)CC1C(=O)NCCN1Cc1cccc(C(F)(F)F)c1 (centres undefined)	none (no result: Lassa entry inh, MARV entry inh)
CC(C)(C)n1ncc2c(=O)n(Cc3c(F)cccc3Cl)cnc21	CHX counter 16
S=C(NCCc1ccccc1)Nc1ncccn1	MARV entry inh inconclusive (no result: Shiga toxin inh, CHX counter)
O=C(Nc1ccc(Br)cc1F)c1ccc2nsnc2c1	Shiga toxin inh 62, CHX counter 33 (no result: Lassa entry inh, MARV entry inh)
COc1ccc(NC(=O)C/C(C)=N/NC(=O)CCc2ccccc2)c(OC)c1	none (no result: Lassa entry inh)
COc1cc(C(=O)NC(C)CCc2ccccc2)cc(OC)c1OC (centres undefined)	Lassa entry inh inconclusive (no result: Shiga toxin inh)
CCc1ccccc1N(C(=O)c1cccs1)C1C=CS(=O)(=O)C1 (centres undefined)	none
COc1cccc(C2c3[nH]c4ccccc4c3C[C@H]3C(=O)N(c4ccccc4C(=O)NCCCN4CCOCC4)C(=O)N23)c1 (some centres undefined)	none (no result: Lassa entry inh, MARV entry inh)
CN(C)C(CNC(=O)c1ccc(-c2ccccc2)cc1)c1ccccc1 (centres undefined)	MARV entry inh 11µM
CCOc1ccc(N=C/C=C/c2ccccc2)c(O)c1	Shiga toxin inh 63.9, CHX counter 21.6 (no result: Lassa entry inh, MARV entry inh)
CCCN(CCC)CCCNC(=S)Nc1ccc2nc(N3CCN(C)CC3)cc(C)c2c1	none (no result: Lassa entry inh, MARV entry inh)
CCOCCCNC(=O)c1cccc(OC2CCN(S(C)(=O)=O)CC2)c1	Shiga toxin inh 35.1, CHX counter 30.3 (no result: Lassa entry inh, MARV entry inh)
CCOC(=O)Nc1nc2ccccc2s1	Shiga toxin inh 66.0, CHX counter 31.4
O=C(Nc1ccc(NC(=O)c2ccc(Cl)c(S(=O)(=O)N3CCOCC3)c2)cc1)c1ccccc1	Lassa entry inh inconclusive, MARV entry inh inconclusive

Screens as filed in PubChem BioAssay.
